Key:
Assay in all cases: DAPPL (digital affinity profiling via proximity ligation, sequencing); 10 mM Tris-HCl pH 7.5, 50 mM NaCl, 1 mM DTT, 4% glycerol, room temperature, 30 min; GST-TFs on glutathione beads, 16-mer random dsDNA library, 0.1% formaldehyde crosslink after washing; high values mean tight binding
FEV = molecular target: T1, FEV (Homo sapiens, UniProt Q99581 1-238); conditions: protein: recombinant; tags: N-terminal GST; dsDNA, one strand shown
T1 sequence: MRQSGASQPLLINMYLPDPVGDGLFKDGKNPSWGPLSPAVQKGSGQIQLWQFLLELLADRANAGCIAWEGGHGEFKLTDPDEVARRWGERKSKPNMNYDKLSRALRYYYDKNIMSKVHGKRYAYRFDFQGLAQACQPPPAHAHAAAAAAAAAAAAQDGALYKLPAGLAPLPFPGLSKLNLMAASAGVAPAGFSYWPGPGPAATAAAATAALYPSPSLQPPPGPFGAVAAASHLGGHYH
Procedure, shortened: (§1)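 Human transcription factors carrying a GST fusion were produced in yeast, bound to glutathione beads, tagged with DNA barcodes and pooled together with a tag-only sample. Each pool was held with 200 nmole of a random double-stranded 16-mer DNA library in Tris/NaCl/DTT/glycerol buffer for 30 min at room temperature, then washed, crosslinked in 0.1% formaldehyde, proximity-ligated with BsaI/T4 ligase (1 h, 37 °C), PCR-amplified and sequenced on an Illumina NextSeq500. Binding signal is the read frequency of each hexamer for a given factor divided by its frequency in the tag-only sample.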

ETV5 = ETV5 (Homo sapiens, UniProt P41161 1-510); conditions: protein: recombinant; tags: N-terminal GST; dsDNA, one strand shown
Procedure, shortened: as §1

HSF1 = HSF1 (Homo sapiens, UniProt Q00613 1-529); conditions: protein: recombinant; tags: N-terminal GST; chain copies: 3; dsDNA, one strand shown
Procedure, shortened: as §1

SPIC = molecular target: T2, SPIC (Homo sapiens, UniProt Q8N5J4 1-248); conditions: protein: recombinant; tags: N-terminal GST; dsDNA, one strand shown
T2 sequence: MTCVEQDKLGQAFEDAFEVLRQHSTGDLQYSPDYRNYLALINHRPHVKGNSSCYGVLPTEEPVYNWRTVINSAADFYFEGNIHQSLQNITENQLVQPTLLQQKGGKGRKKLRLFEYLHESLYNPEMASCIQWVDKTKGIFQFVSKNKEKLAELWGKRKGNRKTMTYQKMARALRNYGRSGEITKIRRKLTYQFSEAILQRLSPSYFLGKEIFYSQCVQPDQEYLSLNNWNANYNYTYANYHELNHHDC
Procedure, shortened: as §1

ELF4 = ELF4 (Homo sapiens, UniProt Q99607 1-663); conditions: protein: recombinant; tags: N-terminal GST; dsDNA, one strand shown
Procedure, shortened: as §1

ELK4 = molecular target: T3, ELK4 (Homo sapiens, UniProt P28324-2 1-405); conditions: protein: recombinant; tags: N-terminal GST; dsDNA, one strand shown
T3 sequence: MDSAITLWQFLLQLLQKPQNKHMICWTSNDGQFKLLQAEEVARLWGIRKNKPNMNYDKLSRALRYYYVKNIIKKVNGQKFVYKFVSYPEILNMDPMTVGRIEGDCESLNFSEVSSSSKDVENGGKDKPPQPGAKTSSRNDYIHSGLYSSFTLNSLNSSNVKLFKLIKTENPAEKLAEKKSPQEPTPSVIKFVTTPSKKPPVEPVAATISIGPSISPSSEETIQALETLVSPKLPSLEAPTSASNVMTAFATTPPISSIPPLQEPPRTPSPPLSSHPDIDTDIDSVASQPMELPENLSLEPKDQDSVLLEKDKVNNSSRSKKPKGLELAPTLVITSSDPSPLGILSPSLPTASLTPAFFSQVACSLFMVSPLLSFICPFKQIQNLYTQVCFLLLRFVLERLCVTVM
Procedure, shortened: as §1

ETV2 = molecular target: T4, ETV2 (Homo sapiens, UniProt O00321 1-342); conditions: protein: recombinant; tags: N-terminal GST; dsDNA, one strand shown
T4 sequence: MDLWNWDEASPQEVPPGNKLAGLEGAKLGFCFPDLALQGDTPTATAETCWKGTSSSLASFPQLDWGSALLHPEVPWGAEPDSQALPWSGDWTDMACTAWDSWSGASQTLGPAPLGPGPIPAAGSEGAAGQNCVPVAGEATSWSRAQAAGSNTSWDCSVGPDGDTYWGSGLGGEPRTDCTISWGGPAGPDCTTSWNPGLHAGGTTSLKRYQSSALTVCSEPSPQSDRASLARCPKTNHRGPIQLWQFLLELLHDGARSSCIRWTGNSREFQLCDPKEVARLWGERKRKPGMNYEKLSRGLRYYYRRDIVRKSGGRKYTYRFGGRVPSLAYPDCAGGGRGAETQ
Procedure, shortened: as §1

ELF3 = molecular target: T5, ELF3 (Homo sapiens, UniProt P78545 1-371); conditions: protein: recombinant; tags: N-terminal GST; dsDNA, one strand shown
T5 sequence: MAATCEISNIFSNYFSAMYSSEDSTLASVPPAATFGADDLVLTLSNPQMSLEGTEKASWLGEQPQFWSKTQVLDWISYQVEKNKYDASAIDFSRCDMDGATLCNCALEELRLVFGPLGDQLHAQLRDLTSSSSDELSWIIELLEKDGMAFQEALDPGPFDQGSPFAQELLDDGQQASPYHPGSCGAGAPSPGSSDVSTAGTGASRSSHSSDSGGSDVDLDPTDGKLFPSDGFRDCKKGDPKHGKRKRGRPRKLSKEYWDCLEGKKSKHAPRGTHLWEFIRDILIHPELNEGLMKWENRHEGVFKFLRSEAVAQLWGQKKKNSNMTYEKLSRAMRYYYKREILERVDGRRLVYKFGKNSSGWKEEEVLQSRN
Procedure, shortened: as §1

CRX = CRX (Homo sapiens, UniProt O43186 1-299); conditions: protein: recombinant; tags: N-terminal GST; dsDNA, one strand shown
Procedure, shortened: as §1

ETV1 = ETV1 (Homo sapiens, UniProt P50549 1-477); conditions: protein: recombinant; tags: N-terminal GST; dsDNA, one strand shown
Procedure, shortened: as §1

ELF4, sequence (Q99607 whole entry): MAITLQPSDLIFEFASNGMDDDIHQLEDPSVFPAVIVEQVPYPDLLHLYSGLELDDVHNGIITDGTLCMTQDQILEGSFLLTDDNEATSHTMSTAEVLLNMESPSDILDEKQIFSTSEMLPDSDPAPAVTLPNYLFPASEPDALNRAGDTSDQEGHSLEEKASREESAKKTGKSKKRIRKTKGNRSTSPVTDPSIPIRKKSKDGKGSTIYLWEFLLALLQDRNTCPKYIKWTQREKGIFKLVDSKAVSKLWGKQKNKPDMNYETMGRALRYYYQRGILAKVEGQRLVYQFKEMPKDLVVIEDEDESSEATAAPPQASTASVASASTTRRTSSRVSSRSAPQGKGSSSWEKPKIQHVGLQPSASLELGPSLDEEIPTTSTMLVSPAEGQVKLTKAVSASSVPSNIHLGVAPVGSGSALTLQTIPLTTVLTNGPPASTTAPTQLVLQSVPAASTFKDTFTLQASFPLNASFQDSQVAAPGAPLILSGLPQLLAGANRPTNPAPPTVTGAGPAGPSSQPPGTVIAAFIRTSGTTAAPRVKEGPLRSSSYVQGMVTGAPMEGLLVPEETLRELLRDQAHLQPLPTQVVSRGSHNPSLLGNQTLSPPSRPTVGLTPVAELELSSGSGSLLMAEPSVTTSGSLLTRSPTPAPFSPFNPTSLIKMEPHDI
ETV5, sequence (P41161 whole entry): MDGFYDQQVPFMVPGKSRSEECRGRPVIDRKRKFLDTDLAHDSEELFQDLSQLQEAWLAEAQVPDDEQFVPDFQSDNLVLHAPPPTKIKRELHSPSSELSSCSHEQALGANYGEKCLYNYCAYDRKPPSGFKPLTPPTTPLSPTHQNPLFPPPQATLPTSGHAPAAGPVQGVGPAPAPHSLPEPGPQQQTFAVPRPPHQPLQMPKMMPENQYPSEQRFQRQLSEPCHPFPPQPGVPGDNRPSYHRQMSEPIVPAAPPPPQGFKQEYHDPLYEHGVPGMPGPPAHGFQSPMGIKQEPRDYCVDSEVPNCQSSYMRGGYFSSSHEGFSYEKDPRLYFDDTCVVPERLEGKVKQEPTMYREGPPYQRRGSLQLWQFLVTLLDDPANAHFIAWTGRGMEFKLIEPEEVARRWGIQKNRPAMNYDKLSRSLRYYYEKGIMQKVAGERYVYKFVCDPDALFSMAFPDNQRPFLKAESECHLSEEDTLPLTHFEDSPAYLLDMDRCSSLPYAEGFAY
ETV1, sequence (P50549 whole entry): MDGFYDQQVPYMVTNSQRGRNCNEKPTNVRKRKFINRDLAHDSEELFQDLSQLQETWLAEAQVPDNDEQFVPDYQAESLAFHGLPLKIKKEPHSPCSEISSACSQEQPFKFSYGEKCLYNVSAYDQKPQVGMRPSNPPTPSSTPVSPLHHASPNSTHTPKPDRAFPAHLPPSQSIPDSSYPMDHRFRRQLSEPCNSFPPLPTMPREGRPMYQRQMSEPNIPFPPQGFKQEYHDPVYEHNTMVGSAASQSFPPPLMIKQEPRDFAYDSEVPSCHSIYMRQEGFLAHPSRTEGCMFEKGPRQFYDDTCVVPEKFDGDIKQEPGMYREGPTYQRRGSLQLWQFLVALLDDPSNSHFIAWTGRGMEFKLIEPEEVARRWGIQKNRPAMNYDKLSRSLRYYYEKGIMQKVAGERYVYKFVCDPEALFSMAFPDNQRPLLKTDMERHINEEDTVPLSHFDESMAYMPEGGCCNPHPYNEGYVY
CRX, sequence (O43186 whole entry): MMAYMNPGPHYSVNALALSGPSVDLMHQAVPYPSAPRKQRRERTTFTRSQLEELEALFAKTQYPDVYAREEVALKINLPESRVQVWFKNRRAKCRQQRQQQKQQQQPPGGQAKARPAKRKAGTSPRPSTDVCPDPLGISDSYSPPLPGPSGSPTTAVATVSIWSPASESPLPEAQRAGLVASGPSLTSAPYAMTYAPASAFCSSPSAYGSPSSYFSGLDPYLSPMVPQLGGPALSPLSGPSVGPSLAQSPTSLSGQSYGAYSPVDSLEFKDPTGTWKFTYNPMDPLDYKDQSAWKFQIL
HSF1, sequence (Q00613 whole entry): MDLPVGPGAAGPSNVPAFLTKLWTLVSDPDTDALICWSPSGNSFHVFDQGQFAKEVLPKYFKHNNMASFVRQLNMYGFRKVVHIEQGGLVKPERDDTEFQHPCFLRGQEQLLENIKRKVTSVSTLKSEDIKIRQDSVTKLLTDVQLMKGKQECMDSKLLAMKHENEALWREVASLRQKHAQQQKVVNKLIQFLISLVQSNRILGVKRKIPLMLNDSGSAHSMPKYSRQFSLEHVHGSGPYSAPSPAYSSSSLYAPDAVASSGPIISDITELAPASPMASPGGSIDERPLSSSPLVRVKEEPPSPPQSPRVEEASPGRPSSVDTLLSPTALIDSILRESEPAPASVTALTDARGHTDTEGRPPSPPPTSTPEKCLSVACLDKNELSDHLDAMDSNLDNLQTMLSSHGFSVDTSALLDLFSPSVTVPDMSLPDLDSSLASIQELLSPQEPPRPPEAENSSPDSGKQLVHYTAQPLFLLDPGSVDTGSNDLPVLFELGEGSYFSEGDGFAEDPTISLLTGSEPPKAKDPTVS

Sequence | binding signal (FEV) | binding signal (ETV5) | binding signal (HSF1) | binding signal (SPIC) | binding signal (ELF4) | binding signal (ELK4) | binding signal (ETV2) | binding signal (ELF3) | binding signal (CRX) | binding signal (ETV1)
ATTACA | 1.06 fold enrichment (6-mer frequency, TF over GST control) | 1.07 fold enrichment (6-mer frequency, TF over GST control) | 1.4 fold enrichment (6-mer frequency, TF over GST control) | 1.15 fold enrichment (6-mer frequency, TF over GST control) | 1.16 fold enrichment (6-mer frequency, TF over GST control) | 1.2 fold enrichment (6-mer frequency, TF over GST control) | 1.14 fold enrichment (6-mer frequency, TF over GST control) | 1.16 fold enrichment (6-mer frequency, TF over GST control) | 1.86 fold enrichment (6-mer frequency, TF over GST control) | 1.17 fold enrichment (6-mer frequency, TF over GST control)
ATGTTA | 1.13 fold enrichment (6-mer frequency, TF over GST control) | 1.25 fold enrichment (6-mer frequency, TF over GST control) | 1.12 fold enrichment (6-mer frequency, TF over GST control) | 1.28 fold enrichment (6-mer frequency, TF over GST control) | 1.33 fold enrichment (6-mer frequency, TF over GST control) | 1.23 fold enrichment (6-mer frequency, TF over GST control) | 1.24 fold enrichment (6-mer frequency, TF over GST control) | 1.17 fold enrichment (6-mer frequency, TF over GST control) | 1.31 fold enrichment (6-mer frequency, TF over GST control) | 1.3 fold enrichment (6-mer frequency, TF over GST control)
AACCCT | 1.29 fold enrichment (6-mer frequency, TF over GST control) | 1.31 fold enrichment (6-mer frequency, TF over GST control) | 1.24 fold enrichment (6-mer frequency, TF over GST control) | 1.18 fold enrichment (6-mer frequency, TF over GST control) | 1.34 fold enrichment (6-mer frequency, TF over GST control) | 1.24 fold enrichment (6-mer frequency, TF over GST control) | 1.2 fold enrichment (6-mer frequency, TF over GST control) | 1.33 fold enrichment (6-mer frequency, TF over GST control) | 1.39 fold enrichment (6-mer frequency, TF over GST control) | 1.38 fold enrichment (6-mer frequency, TF over GST control)
ATCCGC | 2.09 fold enrichment (6-mer frequency, TF over GST control) | 1.78 fold enrichment (6-mer frequency, TF over GST control) | 1.58 fold enrichment (6-mer frequency, TF over GST control) | 1.68 fold enrichment (6-mer frequency, TF over GST control) | 1.65 fold enrichment (6-mer frequency, TF over GST control) | 1.6 fold enrichment (6-mer frequency, TF over GST control) | 1.9 fold enrichment (6-mer frequency, TF over GST control) | 1.62 fold enrichment (6-mer frequency, TF over GST control) | 2.06 fold enrichment (6-mer frequency, TF over GST control) | 1.8 fold enrichment (6-mer frequency, TF over GST control)
TTTAAG | 1.31 fold enrichment (6-mer frequency, TF over GST control) | 1.34 fold enrichment (6-mer frequency, TF over GST control) | 1.87 fold enrichment (6-mer frequency, TF over GST control) | 1.47 fold enrichment (6-mer frequency, TF over GST control) | 1.29 fold enrichment (6-mer frequency, TF over GST control) | 1.22 fold enrichment (6-mer frequency, TF over GST control) | 1.38 fold enrichment (6-mer frequency, TF over GST control) | 1.28 fold enrichment (6-mer frequency, TF over GST control) | 2.81 fold enrichment (6-mer frequency, TF over GST control) | 1.28 fold enrichment (6-mer frequency, TF over GST control)
TCTCCT | 1.43 fold enrichment (6-mer frequency, TF over GST control) | 1.33 fold enrichment (6-mer frequency, TF over GST control) | 1.55 fold enrichment (6-mer frequency, TF over GST control) | 1.59 fold enrichment (6-mer frequency, TF over GST control) | 1.51 fold enrichment (6-mer frequency, TF over GST control) | 1.38 fold enrichment (6-mer frequency, TF over GST control) | 1.43 fold enrichment (6-mer frequency, TF over GST control) | 1.7 fold enrichment (6-mer frequency, TF over GST control) | 1.55 fold enrichment (6-mer frequency, TF over GST control) | 1.49 fold enrichment (6-mer frequency, TF over GST control)
TTATTG | 1.28 fold enrichment (6-mer frequency, TF over GST control) | 1.32 fold enrichment (6-mer frequency, TF over GST control) | 1.71 fold enrichment (6-mer frequency, TF over GST control) | 1.29 fold enrichment (6-mer frequency, TF over GST control) | 1.36 fold enrichment (6-mer frequency, TF over GST control) | 1.43 fold enrichment (6-mer frequency, TF over GST control) | 1.33 fold enrichment (6-mer frequency, TF over GST control) | 1.35 fold enrichment (6-mer frequency, TF over GST control) | 2.35 fold enrichment (6-mer frequency, TF over GST control) | 1.24 fold enrichment (6-mer frequency, TF over GST control)

Source: article PMC7862700, “An all-to-all approach to the identification of sequence-specific readers for epigenetic DNA modifications on cytosine”
